Compound activity deposited in PubChem by National Center for Advancing Translational Sciences (NCATS).
An excerpt weighted towards active compounds, which were near 4.7% of everything screened.
D1 ag: Allosteric Agonists of the Human D1 Dopamine Receptor: qHTS; D(1A) dopamine receptor (Homo sapiens), P21728; HEK293 T-REx D1 cells, calcium flux, agonist mode; activation, % at 2 µM; actives 1% (n = 360,000)
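Inducible HEK293 T-REx D1 cells, force-coupled to calcium signalling, were plated at 4000 cells/well with tetracycline and held overnight at 30 C. After no-wash calcium dye loading, compound-evoked calcium rise over 180 s flagged agonists.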
TRHR ag: qHTS for Small Molecule Agonists and Allosteric Enhancers of Human TRH Receptor: Primary Screen for Agonists; Thyrotropin-releasing hormone receptor (Homo sapiens), P34981; TRHR cells, calcium flux fluo-8, FDSS agonist mode; activation, % at 2 µM; actives 0.18% (n = 360,000)
Target sequence (P34981 whole entry, looked up): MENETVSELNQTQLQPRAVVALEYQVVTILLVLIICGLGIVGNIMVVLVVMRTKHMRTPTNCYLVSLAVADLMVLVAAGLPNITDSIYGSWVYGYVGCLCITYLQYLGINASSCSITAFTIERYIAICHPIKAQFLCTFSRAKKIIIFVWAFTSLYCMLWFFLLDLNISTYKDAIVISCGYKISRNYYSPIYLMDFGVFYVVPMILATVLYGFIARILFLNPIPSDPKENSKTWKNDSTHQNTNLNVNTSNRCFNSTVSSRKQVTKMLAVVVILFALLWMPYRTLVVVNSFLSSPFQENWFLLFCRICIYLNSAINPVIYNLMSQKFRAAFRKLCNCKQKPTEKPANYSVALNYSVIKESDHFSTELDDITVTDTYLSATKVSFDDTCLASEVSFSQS
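Read-out: compound-evoked intracellular calcium rise in TRHR cells, fluo-8 dye, kinetic FDSS fluorescence at 1 s/cycle following a 10-cycle baseline. Cells cultured overnight before dye loading (30 min–1.5 h, RT).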
D1 PAM: Potentiators of Human D1 Dopamine Receptor: qHTS; D(1A) dopamine receptor (Homo sapiens), P21728; HEK293 TREx D1 cells, calcium flux, dopamine EC20 potentiation; potentiation, % at 10 µM; actives 0.036% (n = 360,000); AID 504651, 2011; in the data active = potentiation above about 30%
D1 antag: Antagonist of Human D 1 Dopamine Receptor: qHTS; D(1A) dopamine receptor (Homo sapiens), P21728; HEK293 TREx D1 cells, calcium flux, dopamine EC80; stronger effect = lower value; activity change, negative = inhibition, % at 10 µM; actives 3.2% (n = 360,000); AID 504652, 2011; in the data active = activity change below about -30%
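After overnight tetracycline induction at 30 C, force-coupled D1 HEK293 cells took up a no-wash calcium dye at room temperature. Compounds were added and monitored 180 s, and the response to EC80 dopamine was then recorded.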
TRHR PAM: qHTS for Small Molecule Agonists and Allosteric Enhancers of Human TRH Receptor: Primary Screen for Enhancers; Thyrotropin-releasing hormone receptor (Homo sapiens), P34981; TRHR cells, fluo-8 calcium fluorescence, EC20 TRH enhancement; enhancement, % at 2 µM; actives 0.66% (n = 360,000); in the data active = enhancement above about 30%
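TRHR-expressing cells loaded with fluo-8 calcium dye were read kinetically (ex 480/em 530) during compound addition, then stimulated with an EC20 of TRH (10 nM final). Enhancement of the Gq-mediated intracellular calcium response was scored.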
Hits are given with their value; 0 = inactive; - = no result shown. Rule as the data show it, unless noted: active = activation above about 30%; inactive = the rest.

SMILES	D1 ag	TRHR ag	D1 PAM	D1 antag	TRHR PAM
Cc1cccc(C)c1OCC(=O)NC1CC1	0	0	0	-47	0
Cc1ccccc1NCc1ccc([N+](=O)[O-])s1	0	0	0	-31.9	0
CCOC(=O)N1CCN(CC(=O)Nc2c(C(=O)OC)[nH]c3ccc(Cl)cc23)CC1	0	0	0	0	0
COc1cccc(C(=O)NC2CC3CCCC(C2)N3CC(=O)Nc2ccccc2)c1 (stereo not given)	0	0	0	0	0
Cc1ccc(-c2nn3c(-c4ccccc4C)nnc3c3ccccc23)cc1	0	0	0	0	0
COc1ccc(OCC(O)CNCCOc2ccccc2OC)c(C(C)(C)C)c1 (stereo not given)	59.0	0	0	0	0
CCN1CN(CCc2ccccc2)CNC1=S	0	0	0	0	0
NC(=O)COc1ccc(C(=O)NCC2(N3CCOCC3)CCCCC2)cc1	0	0	0	-32	0
COc1ccc(-c2nc(SCC(=O)Nc3c(C)cc(C)cc3C)n[nH]2)cc1	0	0	0	0	0
COc1cc(OC)c(C(=O)NCc2nc(-c3ccccc3)no2)cc1OC	0	0	0	0	0
Cc1ccc(N2C(=O)NC(NS(=O)(=O)c3ccccc3)(C(F)(F)F)C2=O)cc1C (stereo not given)	0	0	0	0	0
CCC1Oc2ccc(Cl)cc2N(CC(=O)NCCc2ccc(Cl)cc2)C1=O (stereo not given)	0	0	0	0	0
COC(=O)C1=C(C)NC(C)=C(C(=O)OCC2CCCO2)C1c1cccc(Br)c1 (stereo not given)	0	0	0	0	0
Cn1c(=O)c2cc(S(=O)(=O)NC(Cc3ccccc3)C(=O)NCC3CCCO3)ccc2n(C)c1=O (stereo not given)	0	0	0	-39	0
COc1ccc(N2CCN(C(=O)Cc3coc4ccc(C)cc34)CC2)cc1	0	0	0	-67.7	0
O=C(O)Cn1nnc(-c2ccc(OCc3ccccc3Cl)cc2)n1	0	0	0	0	0
CC(C)COc1ccc(C(=O)Nc2sc3c(c2C(=O)O)CC(C)(C)OC3)cc1	0	0	0	-31	0
Cc1csc(CNc2ncnc3ccc(-c4cccnc4)cc23)c1	0	0	0	0	0
CC(=O)c1sc2nc(-c3cccs3)cc(C(F)(F)F)c2c1N	180.0	40.9	0	0	0
COc1ccc(C)cc1NC(=O)Nc1nnc(N2CCCCC2)s1	0	0	0	0	0
Cc1ccc(C(=O)NC2(C(F)(F)F)N=C(c3ccccc3)N(C3CCCCC3)C2=O)cc1 (stereo not given)	0	0	0	0	0
Cc1ccccc1OCC(=O)OCC(=O)N1CCCc2ccccc21	0	0	0	0	0
O=C(NC(=S)NCc1nc2ccccc2[nH]1)c1ccc(F)cc1	0	0	0	-68	0
O=C(O)CCCCCNCc1ccncc1	0	0	0	-41.1	0
Cc1ccc(O)c(NC(=S)NC(=O)Cc2ccc(Cl)cc2)c1	95.7	0	0	-62.1	0
SMILES	D1 ag	TRHR ag	D1 PAM	D1 antag	TRHR PAM
CC(C)(CNC(=O)c1ccc(S(=O)(=O)Nc2cccc(C(F)(F)F)c2)cc1)N1CCOCC1	0	0	0	0	35
CCOc1ccc(NC(=O)CN(c2ccc(Cl)cc2C)S(=O)(=O)c2ccccc2)cc1	0	0	0	0	0
COc1ccc(NCc2cc3cc4c(cc3n(CC(=O)Nc3ccc(C)cc3C)c2=O)OCO4)cc1	0	0	0	0	0
CCn1c(CNC(=O)C23CC4CC(CC(C4)C2)C3)nnc1SCC(=O)Nc1ccc(F)cc1	0	0	0	0	0
O=C(CSc1nc2c([nH]c3ccccc32)c(=O)n1-c1ccc(F)cc1)NC1CCCCC1	0	0	0	0	0
O=C(NCc1ccccc1)c1nc(-c2ccc(Cl)cc2)n2c1CCCCC2	0	0	0	0	0
COc1ccc(CNCc2cc(C)c(OC)cc2C)c(OC)c1	30.3	0	0	0	0
COc1ccc(Cc2nc(-c3ccncc3)no2)cc1	0	0	0	0	0
Cc1cccc(-n2c(SCC(=O)N(C)C3CCS(=O)(=O)C3)nc3ccccc3c2=O)c1C (stereo not given)	0	0	0	0	0
COc1cccc2cc(CC(=O)c3ccc(C)cc3C)c(=O)oc12	0	0	0	0	0
COc1ccccc1-c1ccc(/C=C2\C=CC(=O)O2)o1	291.5	73.0	0	0	0
COCCNc1ccnc2c(Cl)cccc12	0	0	0	0	0
CC(=O)N1c2ccc(S(=O)(=O)NCCc3ccc(Cl)cc3)cc2CC1C (stereo not given)	0	0	0	0	0
CCN(CC(=O)Nc1c(F)cccc1F)C(=O)CSc1ccccc1	0	0	0	0	0
Cc1noc(/C=C/N(C)C)c1S(=O)(=O)N1CCCC(C(=O)NCc2ccccc2Cl)C1 (stereo not given)	0	0	0	-51	0
Cc1ccc(C(=O)NCCc2csc(C)n2)cc1	0	0	0	0	0
Cc1nc2nc[nH]n2c(=O)c1NS(=O)(=O)c1ccc(Br)cc1	0	0	0	0	0
O=C(NCc1ccccc1)c1ccc(Cn2c(=O)c3cccn3c3cccnc32)cc1	0	0	0	0	0
Cc1ccnc(NS(=O)(=O)c2ccc(N3C(=O)C4CCCCC4C3=O)cc2)n1 (stereo not given)	0	0	0	0	37
CCOC(=O)C(=O)c1csc(NC(=O)CCSc2ccc(C)cc2)n1	0	0	0	-79	0
COc1ccc(NC(=O)C2=C(C)Nc3ncnn3C2c2ccc(C)o2)cc1 (stereo not given)	0	0	0	0	0
Cc1cc(C)c(C(=O)OCC(=O)Nc2cccc(S(=O)(=O)N3CCCCC3)c2)c(C)c1	36.9	0	0	0	0
CN1CCN(C2CC(=O)N(CCc3ccccc3)C2=O)CC1 (stereo not given)	0	0	0	0	0
O=[N+]([O-])c1ccc(N=Cc2sc3ccccc3c2O)cc1	31.5	0	0	0	0
CCOc1ccc(CNC(=O)c2cc3ccccn3n2)cc1	0	0	0	0	0
CCOC(=O)C1=C(C)NC2=C(C(=O)c3ccccc32)C1c1ccc([N+](=O)[O-])o1 (stereo not given)	0	0	0	-72.6	0
